PubChem BioAssay (EPA / NIEHS)
“And” between values parts separate entries of the source, which are not always exact repeats. Equal entries are not always repeated. Some structures have more than one record in an assay (separate samples or runs), and their calls can disagree. The source made the active and inactive calls. How the source made its calls: active means hit-call score of the fitted dose curve at least 0.9, where 1 is the maximum; inactive means score below 0.9.

Legend:
[1] = BSK_CASM3C_SRB: Viability Assessment in the BioMAP Diversity Plus: CASM3C Assay (AID 2283050); conditions: primary human coronary artery smooth muscle cells;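 further: total protein by SRB staining as cytotoxicity measure in parallel cultures; cells exposed to compound for 24 h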
[2] = read-out: Thrombomodulin, THBD (gene 7056); test: BSK_CASM3C_Thrombomodulin: BioMAP Diversity Plus: CASM3C Assay for Thrombomodulin Biomarker Activity (AID 2283051); conditions: primary human coronary artery smooth muscle cells; actives raise or lower the signal;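 further: thrombomodulin protein level measured by ELISA 24 h after dosing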
[3] = read-out: Tissue Factor, F3 (gene 2152); test: BSK_CASM3C_TissueFactor: BioMAP Diversity Plus: CASM3C Assay for Tissue Factor Biomarker Activity (AID 2283052); conditions: primary human coronary artery smooth muscle cells; actives raise or lower the signal;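 further: cell surface tissue factor protein level read by ELISA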
[4] = read-out: Interferon-gamma inducible Protein 10 (IP10), CXCL10 (gene 3627); test: BSK_hDFCGF_IP10: BioMAP Diversity Plus: hDFCGF Assay for Interferon-gamma inducible Protein 10 (IP10) Biomarker Activity (AID 2283053); conditions: primary human foreskin fibroblasts; actives raise or lower the signal
Procedure, shortened: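 Primary foreskin fibroblasts, human; 24 h compound exposure; IP-10 by ELISA; bidirectional fit vs DMSO.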

[5] = read-out: Urokinase-type plasminogen activator receptor (uPAR), PLAUR (gene 5329); test: BSK_CASM3C_uPAR: BioMAP Diversity Plus: CASM3C Assay for Urokinase-type plasminogen activator receptor (uPAR) Biomarker Activity (AID 2283054); conditions: primary human coronary artery smooth muscle cells; actives raise or lower the signal;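 further: cell-surface uPAR protein level quantified by ELISA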
[6] = read-out: Vascular cell adhesion molecule 1 (VCAM1), VCAM1 (gene 7412); test: BSK_CASM3C_VCAM1: BioMAP Diversity Plus: CASM3C Assay for Vascular cell adhesion molecule 1 (VCAM1) Biomarker Activity (AID 2283055); conditions: primary human coronary artery smooth muscle cells; actives raise or lower the signal;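 further: VCAM-1 protein level quantified by ELISA on the cells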
[7] = read-out: Collagen III, COL3A1 (gene 1281); test: BSK_hDFCGF_CollagenIII: BioMAP Diversity Plus: hDFCGF Assay for Collagen III Biomarker Activity (AID 2283056); conditions: primary human foreskin fibroblasts; actives raise or lower the signal
Procedure, shortened: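 Response relative to DMSO, fitted in both directions, reflects ELISA-measured collagen III in human primary skin fibroblasts 24 h after compound addition.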

[8] = read-out: Epidermal growth factor receptor (EGFR), EGFR (gene 1956); test: BSK_hDFCGF_EGFR: BioMAP Diversity Plus: hDFCGF Assay for Epidermal growth factor receptor (EGFR) Biomarker Activity (AID 2283057); conditions: primary human foreskin fibroblasts; actives raise or lower the signal
Procedure, shortened: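 hDFCGF system, primary human foreskin fibroblasts; compound 24 h; EGFR measured by ELISA; DMSO = negative control/baseline; bidirectional fitting.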

[9] = read-out: Interleukin-8 (IL8), CXCL8 (gene 3576); test: BSK_hDFCGF_IL8: BioMAP Diversity Plus: hDFCGF Assay for Interleukin-8 (IL8) Biomarker Activity (AID 2283058); conditions: primary human foreskin fibroblasts; actives raise or lower the signal
Procedure, shortened: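 Fibroblast monolayers (human foreskin, hDFCGF) received test chemical for 24 h before ELISA detection of IL-8; either increases or decreases relative to DMSO count as activity.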

[10] = BSK_hDFCGF_Proliferation: Cell Proliferation Assessment in the BioMAP Diversity Plus: hDFCGF Assay (AID 2283059); conditions: primary human foreskin fibroblasts;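 further: curves fitted for both rise and fall of signal versus DMSO baseline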
Procedure, shortened: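 Primary human foreskin fibroblasts, sub-confluent; […]; 10% TCA fix, 0.1% SRB stain, A560 total protein. Gain/loss fitted bidirectionally vs DMSO control.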

Measured: AC50

CCc1cccc(C)c1N(C(=O)CCl)C(C)COC (configuration not stated)
active: [4] 20 µM | [10] 16.1 µM
inactive: all other assays above

CC1=NNC(=O)N(/N=C/c2cccnc2)C1
inactive: all assays above

CCC(=O)Nc1ccc(Cl)c(Cl)c1
not listed: [7]
inactive: all other assays above

CSC1=N[C@@](C)(c2ccccc2)C(=O)N1Nc1ccccc1
active: [10] 23.3 µM
not listed: [7]
inactive: all other assays above

CCc1cnc(C2=NC(C)(C(C)C)C(=O)N2)c(C(=O)O)c1 (configuration not stated)
inactive: all assays above

CC(C1CC1)C(O)(Cn1cncn1)c1ccc(Cl)cc1 (configuration not stated)
active: [10] 29.9 µM
inactive: all other assays above

CCOP(=O)(NC(C)C)Oc1ccc(SC)c(C)c1 (configuration not stated)
inactive: all assays above

CC(Oc1cccc(Cl)c1)C(=O)O (configuration not stated)
inactive: all assays above

O=[N+]([O-])c1cc(C(F)(F)F)c(Cl)c([N+](=O)[O-])c1Nc1ncc(C(F)(F)F)cc1Cl
active: [1] 2.04 µM and 5.51 µM | [3] 5.69 µM | [4] 2.13 µM and 7.1 µM | [5] 3.29 µM and 5.5 µM | [6] 2.86 µM and 7.2 µM | [7] 1.83 µM and 11.7 µM | [8] 1.92 µM and 5.48 µM | [9] 2.78 µM and 11.7 µM | [10] 546 nM and 1.8 µM
inactive: [2] | [3]

CCOC(=O)CC(SP(=O)(OC)OC)C(=O)OCC (configuration not stated)
inactive: all assays above

CCC(CC)Nc1c([N+](=O)[O-])cc(C)c(C)c1[N+](=O)[O-]
active: [2] 16.3 µM | [4] 20 µM | [10] 29.2 µM
inactive: all other assays above

CNc1cnn(-c2cccc(C(F)(F)F)c2)c(=O)c1Cl
inactive: all assays above

S=C1NCCN1
inactive: all assays above

CN(C)[C@@H]1C(=O)C(C(N)=O)=C(O)[C@@]2(O)C(=O)C3=C(O)c4c(O)cccc4[C@@](C)(O)[C@H]3[C@H](O)[C@@H]12
active: [4] 29.9 µM | [10] 19.6 µM and 13.9 µM
inactive: [1] | [2] | [3] | [4] | [5] | [6] | [7] | [8] | [9] | [10]

CNC(=O)ON=C(C)SC
inactive: all assays above

COc1cccc(C(=O)NN(C(=O)c2cc(C)cc(C)c2)C(C)(C)C)c1C
inactive: all assays above

CCCSP(=O)(OCC)SCCC
inactive: all assays above

CCC(=NOC/C=C/Cl)C1=C(O)CC(C2CCOCC2)CC1=O (configuration not stated)
inactive: all assays above

CON=C(C(=O)OC)c1ccccc1CON=C(C)c1cccc(C(F)(F)F)c1
active: [6] 8.45 µM | [7] 1.47 µM | [8] 2.78 µM | [10] 2.77 µM
inactive: all other assays above

CCOP(=S)(OCC)Oc1cc(C)nc(C(C)C)n1
inactive: all assays above

CN(C)NC(=O)CCC(=O)O
inactive: all assays above

CCCCOC(=O)[C@@H](C)Oc1ccc(Oc2ccc(C#N)cc2F)cc1
inactive: all assays above

CCOP(=S)(OCC)Oc1ccc2c(C)c(Cl)c(=O)oc2c1
active: [4] 27.9 µM
not listed: [7] | [10]
inactive: all other assays above

O=C(O)c1cc(Oc2ccc(C(F)(F)F)cc2Cl)ccc1[N+](=O)[O-]
inactive: all assays above

Cc1ccn2nc(S(=O)(=O)Nc3c(F)cccc3F)nc2n1
inactive: all assays above

COP(=O)(NC(C)=O)SC (configuration not stated)
inactive: all assays above

CC[C@H](C)[C@H]1O[C@]2(C=C[C@@H]1C)C[C@@H]1C[C@@H](C/C=C(\C)[C@@H](O[C@H]3C[C@H](OC)[C@@H](O[C@H]4C[C@H](OC)[C@@H](NC)[C@H](C)O4)[C@H](C)O3)[C@@H](C)/C=C/C=C3\CO[C@@H]4[C@H](O)C(C)=C[C@@H](C(=O)O1)[C@]34O)O2
active: [1] 11.6 µM | [4] 4.28 µM | [5] 12.3 µM | [6] 12 µM | [7] 5.53 µM | [8] 11.7 µM | [9] 6.99 µM | [10] 1.43 µM
inactive: [2] | [3]

CCOP(=S)(OCC)Oc1ccc([N+](=O)[O-])cc1
active: [2] 15.4 µM | [4] 20 µM | [10] 14.2 µM
inactive: all other assays above

CCOP(=O)(OCC)Oc1cc(C)nc(C(C)C)n1
active: [7] 31.7 µM | [10] 25.9 µM
inactive: all other assays above

CCc1cccc(CC)c1N(COC)C(=O)CCl
active: [4] 11.2 µM | [7] 11.1 µM | [10] 13.8 µM
inactive: all other assays above

COP(=O)(OC)C(O)C(Cl)(Cl)Cl (configuration not stated)
not listed: [9]
inactive: all other assays above

CNC(=O)ON=C(SC)C(=O)N(C)C
inactive: all assays above

Cc1nn(-c2cc(NS(C)(=O)=O)c(Cl)cc2Cl)c(=O)n1C(F)F
not listed: [7]
inactive: all other assays above

CC(C)N(C(=O)SCC(Cl)=C(Cl)Cl)C(C)C
inactive: [3] | [5] | [6]
active: [1] 32.4 µM | [2] 20 µM | [4] 34 µM | [7] 30.5 µM | [8] 28.4 µM | [9] 33.6 µM | [10] 36.6 µM
